Data as given in PubChem BioAssay AID1259325 (C. David Weaver Laboratory, Vanderbilt University, 2017).
Out of some 63,000 compounds screened, about 30 (0.05%) were called active. How the calls were made is not given here. Not all results are given here.

These molecules were tested against G protein-activated inward rectifier potassium channel 2 (Homo sapiens) (UniProt P48051) (assay: opens human GIRK2 potassium channels (AID 1259325)). Conditions: HEK293-GIRK2 thallium flux, Thallos fluorescence, MPD.
G protein-activated inward rectifier potassium channel 2 (Homo sapiens), sequence (P48051 whole entry, looked up): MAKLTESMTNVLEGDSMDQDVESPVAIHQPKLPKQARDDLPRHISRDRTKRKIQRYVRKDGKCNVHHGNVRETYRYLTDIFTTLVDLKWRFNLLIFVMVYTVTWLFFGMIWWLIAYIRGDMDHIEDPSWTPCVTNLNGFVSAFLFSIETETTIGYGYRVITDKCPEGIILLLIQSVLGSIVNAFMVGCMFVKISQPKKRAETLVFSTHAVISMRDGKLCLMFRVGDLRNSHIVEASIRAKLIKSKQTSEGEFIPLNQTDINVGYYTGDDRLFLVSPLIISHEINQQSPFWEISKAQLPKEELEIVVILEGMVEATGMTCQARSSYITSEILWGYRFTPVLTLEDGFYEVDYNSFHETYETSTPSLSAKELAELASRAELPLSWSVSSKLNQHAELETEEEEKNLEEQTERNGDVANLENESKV

outcome, inactive:
O=S(=O)(c1ccccc1F)N(CCc1cccs1)Cc1ccoc1
COc1ccc(Nc2c(C(=O)N3CCCCC3)cnc3nc(C)ccc23)cc1OC
O=S(=O)(NCCC(O)c1ccoc1)c1ccc(F)c(Cl)c1 (centres undefined)
COC(=O)c1ccc2c(=O)n(CCC(=O)NCCN3CCCc4ccccc43)c(=S)[nH]c2c1
Cc1nc2sc(C)c(C)n2c(=O)c1NC(=O)c1ccccc1C(F)(F)F
COC(=O)Nc1nc2c(s1)CN(C(=O)c1cccc(C#N)c1)CC2
COc1cc(NC(=O)c2cnccn2)ccc1N1CCCC1=O
Cc1nn(-c2ccccc2)c(C)c1N1CCN(S(=O)(=O)c2cccs2)CC1
Cn1cccc1C(=O)N1CCN(Cc2nncn2-c2ccccc2F)CC1
Cc1cn2c3c(=O)n(C/C=C/c4ccccc4)c(=O)n(C)c3nc2n1-c1ccccc1O
CCCCN(C)C(=O)c1cc2c(=O)n3ccccc3nc2n1CCCOC
COc1ccc(OC)c(S(=O)(=O)NCC(c2ccc(F)cc2)N2CCOCC2)c1 (centres undefined)
CCOC(=O)c1cnn2ccc(NC(=O)c3cnn(-c4ccccc4)c3C)cc12
COc1ccc(C(O)CN2CCN(c3cccc(C)c3C)CC2)cc1 (centres undefined)
Cc1cc(NC(=O)C2CCN(C(=O)C3(c4ccccc4)CCOCC3)CC2)no1
COc1cccc(C(=O)Oc2ccc(/C=C/c3ccccn3)cc2)c1
Nc1cc2cc(Br)ccc2cn1
COc1ncccc1C(=O)NCCn1nc(C2CC2)n(-c2ccccc2)c1=O
CCc1cc2c(=O)n(Cc3ccco3)c(SCc3cc(=O)[nH][nH]3)nc2s1
Cc1cc(N2CCN(CCO)CC2)n2nc(C(F)(F)F)c(-c3ccc(Cl)cc3)c2n1
CCOc1ccc(N(C)S(=O)(=O)c2ccsc2C(=O)NCCC2=CCCCC2)cc1
CCC(=O)Nc1cc(-c2ccco2)nn1-c1nc2c(c(=O)[nH]1)CCC2
O=C(CCC(=O)N1CC(c2nc(-c3cccs3)no2)C1)c1ccccc1
Cc1ccc(Cl)c(-n2nnc(C(=O)Nc3ccccc3Cl)c2C)c1
O=C(NCC(=O)N1CCN(c2cc(-n3cccc3)ncn2)CC1)c1ccccc1
O=C(Nc1ccc2c(c1)OCO2)Nc1ccccc1NC(=O)c1ccccc1F
O=S(=O)(NC1CCN(c2ccc(-c3ccccc3Cl)nn2)CC1)c1cccs1
O=C(CN1CCN(c2ccccc2F)C1=O)Nc1ccc(OC(F)(F)F)cc1
CCOC(=O)N1CCc2c(sc(NC(=O)c3ccc(C)c(C)c3)c2-c2nc3ccccc3s2)C1
Cc1nnc(NC(=O)C2CCN(c3ccc(-c4ccco4)nn3)CC2)s1
Cc1cc(-c2ccccc2)nc2cc(-c3nc(-c4cccs4)no3)nn12
CCCCCNC(=O)c1sc(-c2nnn(-c3ccc(F)cc3)c2C)nc1C
Cc1ccc2[nH]c3c(=O)n(CC(=O)N4CCN(c5cccc(C(F)(F)F)c5)CC4)cnc3c2c1
COc1ccc(NCCN2N=C(C)C(C)n3c2nc2c3c(=O)n(C)c(=O)n2C)cc1 (centres undefined)
